# Results from article PMC12864922, “TDP-43 directly inhibits mRNA accumulation in neurites through modulation of mRNA stability”.
# In all, about 9,900 sequences were measured (“r (bound/input frequency ratio)”: median about 0.7, highest 2% from about 6.5 on). The full list was thinned out, with the highest values kept by preference.
# B1: ENSMUSG00000061578.929|Ksr2|22:26 (ssRNA)
# RNA: GGGAGUUCUACAGUCCGACGAUCGCUUCGAUAUCCGCAUGCUACAAGGGUGUUUAGAGUAGGCACACACGAAGUAUCAAUAAGGUUAUUGAGAUGAGGAUUUAGAAAGAUCCAUGUAUAAAAGGUCUAGAAGGAUGAAGAUCUAAAACAAGAAGACUGCAUGUUAACGCUCCUGCCACUGUUGCCCCUUCCUUUACCCUUGGCAGACAUUGCUAAUCAAUCUCAGCACAGUUUCCAACCACAGUCAUAGAACAUUUGCCACAAAGGCCCUGGAUGUGACUAUAUGUGCUGAGAAGGGAAGGUACUCUUGCGGUCGCACUAGUGUGGAAUUCUCGGGUGUCAAGG
# B2: ENSMUSG00000028439.103|Fam219a (ssRNA)
# RNA: GGGAGUUCUACAGUCCGACGAUCGCUUCGAUAUCCGCAUGCUAAUACCUAUUUGUGUUUUCCCCUCAUCUCCAGAUGGGAAGCCUGGCAGCGCUGUCCAAAGGGAUACUGUCUCUCCAUUAGAUAACUCCUUCCACUGUCUCCCUCCCCCGCUUUCUUACUUUCUGAGGGUUGGGAAGGUAAGAUGGGCCUUAGAGAGAAGCCAGGUUUGGGGAUGGUAUGACCUGUUCUCACCGGUCUCUAACCAGUGCAUCUGUCUCUCUGCCUCAUCCCCACACCGCCCUGCCACCCCCAGUCUUCUGUCCUCUUGCGGUCGCACUAGUGUGGAAUUCUCGGGUGUCAAGG
# B3: ENSMUSG00000028439.89|Fam219a|94:98 (ssRNA)
# RNA: GGGAGUUCUACAGUCCGACGAUCGCUUCGAUAUCCGCAUGCUAGGGUUUUGAGAAGAAAAGGAUCCAAGCAAUGGGGGCAGUUCUCACACCUCAGAGCCCCUCUCCCCAAACCCUGUGCCAGCCCAUAUACCUAUUACACAUUUCCCCUCAUCUCCAGAUGGGAAGCCUGGCAGCGCUGUCCAAAGGGAUACUGUCUCUCCAUUAGAUAACUCCUUCCACUGUCUCCCUCCCCCGCUUUCUUACUUUCUGAGGGUUGGGAAGGUAAGAUGGGCCUUAGAGAGAAGCCAGGUUUGGGGAUGGUACUCUUGCGGUCGCACUAGUGUGGAAUUCUCGGGUGUCAAGG
# B4: ENSMUSG00000029636.86|Wasf3 (ssRNA)
# RNA: GGGAGUUCUACAGUCCGACGAUCGCUUCGAUAUCCGCAUGCUAUUCCUGUUUCUUCCCUUUGCAAAUUGAAUUCCAGGUAGAUAUGGUUGUAGAGGGGAAAGUUUAACAAAUCAGAAUGAAAUGUUUGUCUGUUUGCACACUGGGCCUGGUGGCCUCCAAGGAAAUGUGUACGAUCGUUUGCUUUCUCUAUCUUGGCGCUUGCAACCGAGAGCGGCCAUUUUUAUGAGGGGAGCCCUGUGGGUACUCAUGUGGAAAGUGCCCACUGACUUUGGCAGAUGGAGUUCACUUUCAUGGCUAGCCCUCUCUUGCGGUCGCACUAGUGUGGAAUUCUCGGGUGUCAAGG
# B5: ENSMUSG00000061578.638|Ksr2 (ssRNA)
# RNA: GGGAGUUCUACAGUCCGACGAUCGCUUCGAUAUCCGCAUGCUAAGGAAUGGUGCUAGCUAGGGUGUGAGCCAAGCCCUUGAGGCUACUGUGAGUUAUGAGAUGUGUCCAACCCUCAGCCCACAGACUGCAUAUGCCCCAGGACAGCUGUGAAGGUGACCCAAUACAAAAUCGUAAACUAACUUAAAACCAUUAAGGGUUUUUGUUUUGUUGUUGUUUGCUGGCUUUUUGUUUUUUGGGUUGGUUUUCUUUUUCUUUCUUUCUUUUUUUUUUUUUUUUCCAACUCAAGUGUGAACUUUGUUGAUCUCUUGCGGUCGCACUAGUGUGGAAUUCUCGGGUGUCAAGG
# B6: ENSMUSG00000028439.326|Fam219a (ssRNA)
# RNA: GGGAGUUCUACAGUCCGACGAUCGCUUCGAUAUCCGCAUGCUAAGAUCCUAAUUAGAUAAGAAAAUGCCAAGGGAGGCAAGCCAGAGAAAGCAUCUGCAGGGGCCACAGGCCCAUGGUGGCCCCAUCUGAGCCCCCUCUCCCACCCCAGUUCGCAUCCCCACCACUCAUCAUCUGGGCCCCAACGCUAGAACUCCCCCCACCGCAUCCCCACUGGGCUCUUUGACUCACCCUUCUAGAACAUGGGUGCCUCCUCUCUUUAGACUGCUGCCUUUGCCUCUGACUUCCUGUGGGAUUGAGAGCCACUCUUGCGGUCGCACUAGUGUGGAAUUCUCGGGUGUCAAGG
# B7: ENSMUSG00000061578.1149|Ksr2 (ssRNA)
# RNA: GGGAGUUCUACAGUCCGACGAUCGCUUCGAUAUCCGCAUGCUAAAUGGCCCAGAAUUAUAGAGGACAGAGGAGAAGGUGGGCAUUGCAAGAUGCUGGAGCUUGGAAAGCAUGGUGGAAUUUGAUACACAUGAUCACCAAGCACCACCCGGGGAAGAAACUGGGUCACUGAGUCACUGGGUCACUCUGUUCCCUGAAGGCCCACCAACCACAUCCGCAUCCUACCUAGGGUGGAACUUUGACUGUCCUCGGGUGUCUCUGCUGUAUAUAGGCCAGUCACAAGCCCUUCUAAAAGCCUGCUCUUGCUCUUGCGGUCGCACUAGUGUGGAAUUCUCGGGUGUCAAGG
# B8: ENSMUSG00000043670.236|Diras1|111:115;221:233;244:250 (ssRNA)
# RNA: GGGAGUUCUACAGUCCGACGAUCGCUUCGAUAUCCGCAUGCUAUUUUCAGGGGUGGGUGACACAGGCCUGUCUGAUGAGCACCAGGUCUGUUCCAGGCUGUGGCAAGCUGGCUCCUGGCUCAGAAGUGACAAAGCUGCAGUACAGAGGCCUCACACACAGGUCAUCACCUCACAGUGGCUACAGACCAGGCUGUGGCCUGAGUGAGCUGGAACCUCUGGGGUGGGGACGAGAAAGAGAGAGGGAGAGAGAGGGGGGAGAGUGACACACACACACACAAGGGGGAGACACACACGGGGAAGAGUCUCUUGCGGUCGCACUAGUGUGGAAUUCUCGGGUGUCAAGG
# Target: TDP-43 (Homo sapiens, UniProt Q13148 1-414)
# Experiment: RNA Bind-n-Seq with designed 260-mer pool; 25 mM Tris-HCl, 150 mM KCl, 3 mM MgCl2, BSA (printed 500 mg/mL), 20 units/mL SUPERase IN; pH not stated; 500 nM RNA pool, 1 h, 4 C; TDP-43 5, 50, 500 nM; high values mean tight binding
# Details: protein: recombinant; tags: SBP (GST cleaved off with PreScission; pGEX-GST-SBP)
# Outline: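 An in vitro-transcribed pool of 260-nt 3′ UTR oligos (500 nM) was incubated for 1 h at 4 °C with recombinant SBP-tagged TDP-43 at 5, 50 or 500 nM held on streptavidin beads. The buffer contained 25 mM Tris-HCl, 150 mM KCl, 3 mM MgCl2, BSA and SUPERase IN. Biotin-eluted bound RNA was sequenced, and binding, R, is each oligo's normalized read abundance in the bound sample over that in input.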
# Sequence of TDP-43 (Q13148 whole entry): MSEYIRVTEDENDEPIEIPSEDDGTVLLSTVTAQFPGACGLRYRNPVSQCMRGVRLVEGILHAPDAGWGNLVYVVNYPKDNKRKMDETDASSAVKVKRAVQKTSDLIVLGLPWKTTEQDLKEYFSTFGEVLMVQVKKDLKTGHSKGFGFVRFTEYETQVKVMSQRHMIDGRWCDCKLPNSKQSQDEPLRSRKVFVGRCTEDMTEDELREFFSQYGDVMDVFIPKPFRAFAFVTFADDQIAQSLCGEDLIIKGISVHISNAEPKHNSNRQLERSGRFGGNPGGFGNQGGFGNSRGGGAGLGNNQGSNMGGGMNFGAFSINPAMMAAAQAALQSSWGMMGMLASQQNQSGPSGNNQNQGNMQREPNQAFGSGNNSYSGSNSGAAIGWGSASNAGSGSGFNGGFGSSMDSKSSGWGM
row,Binder,binding signal
1,B1,1.18 R (bound/input frequency ratio)
2,B2,0.421 R (bound/input frequency ratio)
3,B3,0.538 R (bound/input frequency ratio)
4,B4,3.02 R (bound/input frequency ratio)
5,B5,0.297 R (bound/input frequency ratio)
6,B6,1.54 R (bound/input frequency ratio)
7,B7,0.863 R (bound/input frequency ratio)
8,B8,3.82 R (bound/input frequency ratio)
